Experimental data published in PubChem BioAssay AID1347417 (National Center for Advancing Translational Sciences (NCATS), 2020).
The campaign covered roughly 120,000 compounds. About 5,300 (4.4%) were called active. Roughly 22% stayed inconclusive and do not appear here. What follows is part of a selection rich in actives, with near analogues and random picks from the rest. Unmarked numbers belong to inactive results. Calls follow the shape of the dose curve; as a rule, active = well fitted inhibition curve with a large enough effect; inconclusive = small, poorly fitted or top-dose-only effect; inactive = no such curve, though single readings can be large or run the other way.

assay: qHTS Primary assay for Inhibitors of Plasmodium falciparum Dd2 growth in vitro; also: nearly all actives have a fitted effect of over 65% in size;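 as to activity, negative = inhibition: plate controls were DMSO vehicle for no effect and reference drug for full effect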; settings: P. falciparum Dd2 growth, SYBR Green, 72 h; series mostly up to 28.9 µM; activity, negative = inhibition: at the top concentration
How it was run: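 Readout: SYBR Green fluorescence, 485 nm excitation, 535 nm emission, after ~16 h lysis at 37C. Before that, Dd2-infected red cells (2.5% hematocrit) grew 72 h with compound, 29 uM top final concentration.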
Potency is read from the fitted curve at half-maximal effect.

Row | SMILES | outcome | activity, negative = inhibition | Potency
1 | CCn1c(C2CCCN(C(=O)NCC(C)C)C2)nn(C)c1=O (stereo not drawn) | – | 11.7% | –
2 | O=C1NC(=NC2CCCC2)C2(CCCN(Cc3ccsc3)C2)N1c1cc(F)cc(F)c1 (stereo not drawn) | – | – | 5.01 µM (active)
3 | CCC(C(=O)NCCn1ccn2nc(-c3ccc(F)cc3)cc2c1=O)c1ccccc1 (stereo not drawn) | inactive | – | –
4 | CC(C)Oc1cccc(-c2n[nH]c3c2CC(=O)N(Cc2ccccc2)C3)c1 | inactive [at 44.1 µM] | – | –
5 | CN1C(=O)[C@@H]2C[C@@H](O)CN2C2(CN(Cc3cnc4ccccc4c3)C2)C1=O | – | -5.31% [at 44.1 µM] | –
6 | COc1ccc(NC(=O)c2ccc3nc(C(C)C)oc3c2)cc1OC | – | 14.6% | –
7 | O=C(CCc1ccccc1)Nc1ccc([C@@H](O)[C@H]2COCC(=O)N2Cc2ccccc2F)cc1 | – | – | 11.2 µM (active)
8 | O=C(Cn1cccc1-c1nc(-c2ccccc2)no1)Nc1ccccc1F | – | – | 3.98 µM (active)
9 | CC(C)C[C@@H]1N[C@H](C(=O)NCc2ccc(F)cc2)Cc2cn(C)c3cccc1c23 | – | – | 14.1 µM (active)
10 | O=C(C1CCCC1)N1Cc2ccccc2CC2(CCCCN2CC2CCNCC2)C1 (stereo not drawn) | – | – | 5.01 µM (active)
11 | COc1ccccc1C(=O)NCc1ccnc2[nH]ccc12 | – | -1.5% [at 44.1 µM] | –
12 | CC(C)c1ccc2oc(-c3cc(NC(=O)c4cccs4)ccc3Cl)nc2c1 | inactive; activator; fitted 0.8913 uM | – | –
13 | CCc1nc2ccc(C(=O)N3CCN(c4cc(Cl)ccc4C)CC3)cc2nc1CC | – | – | 11.2 µM (active)
14 | Cc1noc(CC2CCOC3(CCN(C(=O)c4ccc(C#N)cc4)CC3)C2)n1 (stereo not drawn) | – | -8.63% | –
15 | CCOC(=O)c1[nH]ncc1C1CC(=O)Nc2c1cnn2Cc1cccnc1 (stereo not drawn) | inactive | – | –
16 | COc1ccc(C(=O)Nc2ccc(-c3noc([C@@H]4CCCN4Cc4ccc(S(C)(=O)=O)cc4)n3)cn2)cc1 | inactive | – | –
17 | COc1ccc(Cl)cc1NC(=O)c1sc2nc3c(cc2c1N)CN(C)CC3 | inactive | – | –
18 | Cc1ccc2[nH]nc(C(=O)N3C[C@@H](C(=O)O)[C@H](c4ccc(F)cc4)C3)c2c1 | – | -0.77% | –
19 | COc1ccc(-c2ccc3ncc(Nc4ccc(C(F)(F)F)cc4)n3n2)cn1 | inactive [at 44.1 µM] | – | –
20 | N#Cc1ccc(C(=O)N[C@@H](Cc2ccccc2)C(=O)N2CCCOCCNC(=O)CC2)cc1 | – | -20.6% | –
21 | C=CCN1CC2(CCC1=O)CCN(C(=O)[C@H](N)Cc1ccccc1)CC2 | – | -4.26% | –

Row | SMILES | outcome | activity, negative = inhibition | Potency
22 | O=C(N[C@@H]1CN(Cc2c(F)cccc2F)C[C@H]1CO)c1ccccc1 | – | -18.3% | –
23 | Cc1cccc(-c2nc3cnccn3c2NCCC(=O)N2CCCCCC2)c1 | inactive | – | –
24 | CCN(CCCNC(=O)c1cc2cc3cc(OC)ccc3nc2s1)c1ccccc1 | – | -5.94% | –
25 | O=C(Cn1cc(SCc2cccc(Cl)c2)c2ccccc21)N1CCCCC1 | – | -16.6% | –
26 | COC(=O)c1scc(-c2ccccc2)c1S(=O)(=O)Nc1ccccc1 | – | 13.8% | –
27 | Cc1ccc(CNC(=O)N2CCCOCCNC(=O)[C@@H]3CCC[C@@H]32)cc1 | – | 48.5% | –
28 | Cc1ccccc1CSc1nc(-c2ccccc2)nc2c1Cc1c(CO)cnc(C)c1O2 | – | – | 3.98 µM (active)
29 | Cc1nc(C(=O)N2CC[C@H](NC(=O)c3snnc3C)C[C@H]2C(=O)N[C@H](CC(C)C)C(N)=O)cs1 | – | 4.58% | –
30 | COc1cc(C)ccc1OCCSc1nc2ccc(NC(=O)c3ccc(C)cc3)cc2s1 | – | -22.7% | –
31 | COc1ccc2cc(C(=O)N3C[C@@H](Oc4ccccc4)C[C@H]3C(=O)N3CCOCC3)[nH]c2c1 | – | -1.38% | –
32 | CCCNc1cc(N2CCC(CCC(=O)Nc3ccc(C)cc3)CC2)ncn1 | – | – | 12.6 µM (active)
33 | Cc1oc2ncnc(N3CCCCC3)c2c1C(=O)N1CCN(c2cccc(Cl)c2)CC1 | – | -15.4% | –
34 | O=C(Cn1nc2n(c1=O)CCCC2)Nc1ccc(Cl)cc1 | – | 36.3% | –
35 | O=C(c1ccccn1)N1CCC(N(C(=O)NCCc2ccccc2)C2CCOCC2)CC1 | – | -16% | –
36 | CN1C(=O)c2cccn2CC1C(=O)NC1CCN(Cc2ccccc2)CC1 (stereo not drawn) | – | -6.66% | –
37 | NCC(=O)N1CCCC2(Cc3ccccc3CN2C(=O)c2cccc(Cl)c2)C1 (stereo not drawn) | – | – | 11.2 µM (active)
38 | O=C(c1n[nH]c(=O)c2ccccc12)N1CC2CC(C1)[C@H]1CCCC(=O)N1C2 (stereo partly drawn) | – | -6.17% | –
39 | COc1ccc(C(=O)N2c3ccccc3CC2c2nc(C(C)C)no2)c(OC)c1 (stereo not drawn) | – | 4.25% [at 5.79 µM] | –
40 | COc1ccc(-c2nc(S(=O)(=O)c3ccccc3)c(N3CCCCC3)o2)cc1 | – | 10% | –
41 | OC1(CN2CCC(CCn3cccn3)CC2)CNCCOC1 (stereo not drawn) | – | -13.6% | –
42 | CN(CCc1cn[nH]c1)c1ccc(-c2nc(-c3ccccc3F)no2)cn1 | inactive | – | –

Row | SMILES | outcome | activity, negative = inhibition | Potency
43 | c1cc(CN2CCOC[C@H]2c2ncc(-c3ccncc3)[nH]2)ccn1 | – | 21.5% [at 44.1 µM] | –
44 | Cc1noc2c(N3CC[S+](=O)([O-])CC3)cc(-c3ccc(Cl)cc3)nc12 | inactive [at 44.1 µM] | – | –
45 | CCN(CCCNC(=O)Cn1ncc2c([nH]c3ccccc32)c1=O)c1cccc(C)c1 | – | -14.7% | –
46 | Cc1cc2nc3n(c(=O)c2n1CC(=O)NCc1ccc(F)cc1)CCCCC3 | inactive | – | –
47 | CN(C)C(=O)c1nc(-c2ccc(Cl)cc2Cl)c2cnccn12 | – | – | 10 µM (active)
48 | C[S+](=O)([O-])N1CC2ON=C(C(=O)O)C2C1 (stereo not drawn) | – | 15.9% [at 44.1 µM] | –
49 | CC(=O)c1c(C)n(S(=O)(=O)c2ccc(Cl)cc2)c2ccc(NS(=O)(=O)c3ccc(Cl)cc3)cc12 | – | – | 11.2 µM (active)
50 | COc1ccc(OC)c(CNC(=O)C2(c3ccc(NC(C)=O)cc3)CCCCC2)c1 | – | -23.8% | –
51 | O=C(c1cc(F)ccc1F)N1CCC2(CC1)CC(N(Cc1ccccc1)C1CC1)CCO2 (stereo not drawn) | inactive | – | –
52 | Cc1nc(N)nc(C)c1CC(=O)N1CCC2(CC1)OCCCC2O (stereo not drawn) | inactive | – | –
53 | CCc1cc(N2CCN(CC3(O)CCCNC3)CC2)ncn1 (stereo not drawn) | – | -2.03% | –
54 | COCCNC(=O)C1c2ccccc2C(=O)N(C2CCCC2)C12CCCCC2 (stereo not drawn) | inactive | – | –
55 | Cc1cccc(C)c1NC(=O)Cn1ccn2nc(-c3ccccc3)c(CO)c2c1=O | inactive | – | –
56 | COc1ccc(CNC(=O)NCC(=O)N2CCCCCCNC(=O)CC2c2ccccc2)cc1 (stereo not drawn) | – | – | 8.91 µM (active)
57 | COc1cc(C(=O)Nc2ccc(-n3c(C)nc4ccccc4c3=O)cc2)cc(OC)c1OC | inactive | – | –
58 | Cn1cc(CN2CCN(Cc3ccccc3)CC2)ccc1=O | – | 13.6% | –
59 | Cc1c(CNC(=O)c2ccc3c(c2)[nH]c(=O)n3C2CCC(O)CC2)cnn1C (stereo not drawn) | inactive | – | –
60 | COCCc1noc(-c2ccc(NC(C)c3ncccc3C)nc2)n1 (stereo not drawn) | – | -19.9% | –
61 | Cc1ccc2c(C)c(C(=O)N3CCCn4cncc4C3)oc2c1 | – | -21.1% | –
62 | Cc1c(C(=O)N2CCn3nc(C(O)CO)cc3C2)sc2ccccc12 (stereo not drawn) | – | -5.26% | –
63 | Cc1nnc2n1CCC(NC(=O)c1cc(CN3CCOCC3)on1)CC2 (stereo not drawn) | inactive | – | –
